Source: ChEMBL document CHEMBL3433997, “St. Jude Leishmania screening dataset” (2016)
Several values for one entry are separate records, joined by “and”; a condition that tells them apart may be missing. Equal entries are not always repeated.

What follows are molecules tested against Solute carrier family 2, facilitated glucose transporter member 1 (Homo sapiens) (UniProt P11166) (assay: ST_JUDE_LEISH: Cytotoxicity at 2uM final concentration against transgenic Leishmania Mexicana promastigotes LmGLUT1 that are glucose transport deficient and complemented with the human glucose transporter GLUT1. Activity is measured by DNA content using SYBR green in vitro).
Chain of Solute carrier family 2, facilitated glucose transporter member 1 (Homo sapiens) (P11166 whole entry): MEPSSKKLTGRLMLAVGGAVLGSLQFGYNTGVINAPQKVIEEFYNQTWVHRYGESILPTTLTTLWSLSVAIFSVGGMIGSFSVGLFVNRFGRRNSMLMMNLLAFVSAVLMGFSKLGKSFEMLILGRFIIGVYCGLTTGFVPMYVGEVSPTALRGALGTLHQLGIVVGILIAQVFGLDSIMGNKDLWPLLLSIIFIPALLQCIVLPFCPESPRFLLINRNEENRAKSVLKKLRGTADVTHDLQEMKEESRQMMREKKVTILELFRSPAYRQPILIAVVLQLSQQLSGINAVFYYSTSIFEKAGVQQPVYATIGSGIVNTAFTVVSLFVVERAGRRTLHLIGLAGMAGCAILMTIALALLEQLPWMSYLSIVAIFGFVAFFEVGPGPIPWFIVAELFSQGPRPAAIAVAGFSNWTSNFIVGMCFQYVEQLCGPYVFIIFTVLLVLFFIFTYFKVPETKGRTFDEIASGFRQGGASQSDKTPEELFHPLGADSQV
Type: functional
`Oc1ccc(Cl)cc1CN1CCC(CCOC(c2ccccc2)c2ccccc2)CC1` was tested, and the inhibition was 9.61%. `O=C(NC1CCC(CN2CCC(c3c[nH]c4ccccc34)CC2)CC1)NC12CC3CC(CC(C3)C1)C2` (centres undefined) showed an inhibition of 3.42%. Work on `Cc1nc(-c2ccc(-c3ccc(C(=O)Nc4ccc5c(c4)C4(CCNCC4)CO5)cc3)c(C)c2)no1` yielded an inhibition of 2.05%. Work on `COc1ccc(O)c(CN2CCN(c3cc(C)ccc3C)CC2)c1` yielded an inhibition of 2.93%. `COc1cc(C=CC(=O)N2CCC(CN3CCC(c4c[nH]c5ccccc45)CC3)CC2)ccc1O` showed an inhibition of 8.46%. For `Cc1ccc2[nH]cc(C3CCN(CC4CCC(NC(=O)/C=C/c5ccc(Cl)c(Cl)c5)CC4)CC3)c2c1` (centres undefined), the inhibition was 4.11% and 12%. `Cc1csc(-c2ccc3[nH]cc(C4=CCN(C)CC4)c3c2)n1` was tested, and the inhibition was 7.46%. For `COc1cccc(/C=C/C(=O)NC2CCC(CN3CCC(c4c[nH]c5ccccc45)CC3)CC2)c1` (centres undefined), the inhibition was 2.16% and -1.74%. `CN(c1cc(NC(=O)c2ccc(F)cc2)ccn1)C1CCN(Cc2cccc(C#N)c2)CC1` was tested, and the inhibition was 3.24%. `O=C(NC1CCC(CN2CCC(c3c[nH]c4ccccc34)CC2)CC1)C1(O)c2ccccc2-c2ccccc21` (centres undefined) gave an inhibition of 1.4%. With `COc1ccc(OC)c(C=CC(=O)NC2CCC(CN3CCC(c4c[nH]c5ccccc45)CC3)CC2)c1` (centres undefined) the inhibition was -2.94%. For `NC1=NC2(CCCC2)N(c2ccc(Cl)cc2)C(N)=N1`, the inhibition was 3.05%. Work on `FC(F)(F)c1ccc(NC(=S)N2CCC(CN3CCC(c4c[nH]c5ccccc45)CC3)CC2)cc1` yielded an inhibition of -0.87%. With `CC(=O)Nc1ccc2[nH]cc(C3CCN(CC4CCC(NC(=O)/C=C/c5ccc(Cl)c(Cl)c5)CC4)CC3)c2c1` (centres undefined) the inhibition was -0.34% and -0.54%.
